# Measured values published in PubChem BioAssay.
# Unmarked numbers belong to inactive results. No rule for the calls is given here.
# Target: Pantothenate synthetase (Mycobacterium tuberculosis (strain ATCC 25618 / H37Rv)) (UniProt P9WIL5)
# Assay: Coupled enzyme confirmation of inhibitors against recombinant Mtb PanC (AID 375);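 also: 0% = full reaction with vehicle and 100% = no enzyme background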
# Conditions: coupled enzyme assay; at 10 µM, hits give high values
# Chain of Pantothenate synthetase (Mycobacterium tuberculosis (strain ATCC 25618 / H37Rv)) (P9WIL5 whole entry, looked up): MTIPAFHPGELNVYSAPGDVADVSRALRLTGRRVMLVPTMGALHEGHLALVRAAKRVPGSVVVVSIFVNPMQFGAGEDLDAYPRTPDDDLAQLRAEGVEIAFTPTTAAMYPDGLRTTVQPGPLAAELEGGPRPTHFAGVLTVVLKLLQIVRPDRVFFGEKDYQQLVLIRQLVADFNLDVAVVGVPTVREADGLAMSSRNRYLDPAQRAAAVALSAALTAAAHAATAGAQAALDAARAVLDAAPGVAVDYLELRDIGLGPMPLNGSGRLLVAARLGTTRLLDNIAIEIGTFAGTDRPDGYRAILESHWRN
row,Structure (SMILES),inhibition
1,CC1(C)Cc2cccc(OCC(O)CN3CCN(c4ccccn4)CC3)c2O1 (centres undefined),0%
2,Cn1c(=O)[nH]c(=O)c2c1nc(N1CCNCC1)n2Cc1cccc2ccccc12,8%
3,CCCn1c(=O)c2ccccc2n2c(SCc3cc(=O)n4ccsc4n3)nnc12,0%
4,CC(C)NC(=O)CSCc1ccccc1Cl,13%
5,COc1ccc(OCC(=O)Nc2ccc(N3CCOCC3)c(Cl)c2)cc1,0%
6,COc1ccc(CCN2C(=O)CC(N3CCOCC3)C2=O)cc1 (centres undefined),0%
7,O=C(Nc1ccccc1N1CCN(c2ccc(F)cc2)CC1)c1ccccc1,0%
8,c1ccc(Cn2nnnc2CN2CCN(c3ncccn3)CC2)cc1,1%
9,COc1ccccc1-c1cc2nc(C)c(CCC(=O)NCc3ccco3)c(C)n2n1,0%
10,CC(=O)c1ccc(NC(=O)C2CCN(S(=O)(=O)c3cccc4cccnc34)CC2)cc1,4%
11,COc1ccc2c(c1)C1(Nc3ccccc3-c3nc4ccccc4n31)C(=O)N2 (centres undefined),0%
12,Cc1cc(O)c(NC(=O)c2ccc(Br)o2)cc1C,11%
13,CCOC(=O)N1CCC(NC(=O)CCN2C(=O)COc3ccccc32)CC1,0%
14,OCc1nc(CO)n(Cc2ccccc2)n1,0%
15,O=C(N1CCN(Cc2ccccc2)CC1)C12CC3CC(CC(C3)C1)C2,0%
16,CCOC(=O)N1CCN(C(c2ccc(Cl)cc2)c2sc3nc(C)nn3c2O)CC1 (centres undefined),0%
17,CCCN1Cc2cccc(C(=O)NC3CCCC3)c2C1=O,0%
18,COCCN(CCOC)C(=O)CCn1c(=O)oc2ccccc21,0%
19,O=C(c1ccccc1Oc1nnnn1-c1ccccc1)N1CCOCC1,0%
20,COc1ccc(C(C(C(=O)c2cccs2)N2CCOCC2)N2CCOCC2)cc1OC (centres undefined),0%

row,Structure (SMILES),inhibition
1,COc1ccc(C(C)NC(=O)c2ccoc2C)cc1OC (centres undefined),5%
2,CC(C)COc1ccc(-c2nnn(CC(=O)N3CCCC3)n2)cc1,0%
3,Cc1ccc(-c2nnn(CC(=O)NC3CC4CCC3C4)n2)cc1 (centres undefined),4%
4,CC(C)CCNC(=O)NC(=O)CSc1nnc(-c2ccccc2Br)o1,1%
5,O=C(NCc1ccccc1)c1ccc(OC2CSC2)cc1,1%
6,C#CCN1C(=O)C(O)(CC(=O)c2cccc(OC)c2)c2ccccc21 (centres undefined),0%
7,COC(=O)N1CC(c2ccccc2)CC1=O (centres undefined),4%
8,Cc1cc(/N=C/N(C)C)on1,0%
9,CC(NC(=O)c1cc2c(=O)n(C)c3ccccc3c2n1C)c1ccc2c(c1)OCCO2 (centres undefined),3%
10,Cc1ccc(Cn2ncc3c(NCCCN4CCOCC4)ncnc32)cc1,8%
11,COC(=O)CN(c1nc(C)c(Cl)c(OC)n1)S(=O)(=O)c1ccc(C)cc1,0%
12,O=C(COc1ccc2ccccc2c1)N1CCCC1,8%
13,Cc1ccc2nc(/C(C#N)=N/O)[nH]c2c1,10%
14,COc1cc(CN2CCC(C(=O)NC3CCCC3)CC2)ccc1O,0%
15,CCS(=O)(=O)N1CCC(C(=O)NC2CCCCCCC2)CC1,1%
16,O=C(c1cnccn1)N(c1ccccc1)C1(C(=O)NC2CCCC2)CCCCC1,0%
17,COC(=O)c1ccccc1S(=O)(=O)N(CCCO)Cc1cc2c(C)ccc(C)c2[nH]c1=O,2%
18,CCCCn1c(SCC(=O)NCc2ccccc2)nc2ccc(N3CCOCC3)cc2c1=O,0%
19,CCOC(=O)c1nnn(CC(=O)Nc2cccc(OC)c2)c1C(=O)OCC,9%
